One experiment is described as follows: qHTS profiling for inhibitors of Plasmodium falciparum (HB3) proliferation (AID 743324).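 Further: 100% = DMSO vehicle wells and 0% = artemisinin-treated control wells.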 The conditions noted are these: Plasmodium falciparum HB3 blood-stage proliferation; at 28.7 µM (top of the series) unless noted. In short, it runs like this:
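P. falciparum HB3 grown in erythrocytes (0.3% parasitemia, 2.5% hematocrit final) with compound for 72 h at 37 C, 5% CO2. Parasite DNA detected by SYBR Green after saponin/triton lysis overnight; normalized to 0.29 uM artemisinin and DMSO.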
With `CC(=O)NCCC(=O)N[C@@H](CCC(N)=O)C(=O)N[C@@H](CO)C(=O)N[C@@H](CCC(N)=O)C(=O)N[C@@H](CCC(N)=O)C(=O)N[C@H](C(=O)N[C@@H](Cc1ccccc1)C(=O)N[C@]1(C)CCCCCCC=CCCC[C@@](C)(C(=O)N[C@@H](CCC(N)=O)C(=O)N[C@@H](CC(N)=O)C(N)=O)NC(=O)[C@H](CC(C)C)NC(=O)[C@H](CC(C)C)NC(=O)[C@@H](CCCNC(=N)N)NC(=O)[C@H](Cc2c[nH]c3ccccc23)NC(=O)[C@H](CC(C)C)NC(=O)[C@H](CC(N)=O)NC1=O)[C@H](C)O`, the remaining proliferation (% of control), lower = more inhibition worked out at 66.8%.

In the case of `Cn1cc(-c2ccc3nnc(Sc4ccc5ncccc5c4)n3n2)cn1`, the remaining proliferation (% of control), lower = more inhibition was 72.7%. Consider `CC(O)=C(C#N)C(=O)Nc1ccc(C(F)(F)F)cc1`, for which the remaining proliferation (% of control), lower = more inhibition amounted to 98.9%. Regarding `CC(C)Oc1cc(Nc2nc(N[C@@H](C)c3ccc(F)cn3)ncc2Cl)[nH]n1`, the remaining proliferation (% of control), lower = more inhibition came out at 3.28%. With `CCOC(=O)[C@@H](N)CCC(=O)N[C@@H](CSCc1ccccc1)C(=O)N[C@@H](C(=O)OCC)c1ccccc1`, the remaining proliferation (% of control), lower = more inhibition is 64.9%. The same measure, in the same setting: the value for `COc1ccc(CCN(C)CCCOc2ccc(S(=O)(=O)c3[nH]c4ccccc4c3C(C)C)cc2)cc1OC` was -1.05%. Still for that read-out and setting: then `O=C(Nc1ccc(OC(F)(F)F)cc1)c1sccc1NCc1ccnc2ccccc12`, with 58.1%. Take `COc1cc2nccc(Oc3ccc(NC(=O)Nc4cc(C)on4)c(Cl)c3)c2cc1OC`: the remaining proliferation (% of control), lower = more inhibition is 11.5%.

Another experiment can be described thus: qHTS profiling of the MIPE4 collection as inhibitors of Plasmodium falciparum (3D7) proliferation (AID 743344).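 Further: scaled between DMSO vehicle wells and 0.29 µM artemisinin as full inhibition.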 The conditions noted are these: P. falciparum 3D7 in erythrocytes, SYBR Green DNA fluorescence, 72 h; at 28.5 µM (top of the series) unless noted. The method, boiled down:
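Erythrocytes infected with P. falciparum (0.3% parasitemia, 2.5% hematocrit) incubated with compounds 72 h at 37 C, 5% CO2. Lysis with saponin/Triton buffer containing SYBR Green I, overnight at room temperature in the dark; DNA fluorescence (485/535 nm) normalised to 0.29 uM artemisinin and DMSO.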
`O=[N+]([O-])c1ccc(Nc2ccccc2-c2ccccc2)c2nonc12` returned a parasite growth, % of DMSO control of 33.4%.

For `CCC(=C(CC)c1ccc(O)cc1)c1ccc(O)cc1`, the parasite growth, % of DMSO control was 57.2%. The same measure, in the same setting: then `C=C1c2cccc(O)c2C(O)=C2C(=O)[C@@]3(O)C(O)=C(C(N)=O)C(=O)[C@@H](N(C)C)[C@@H]3[C@@H](O)[C@H]12`, with 23.7%; and `CC(=O)NCCC(=O)N[C@@H](CCC(N)=O)C(=O)N[C@@H](CO)C(=O)N[C@@H](CCC(N)=O)C(=O)N[C@@H](CCC(N)=O)C(=O)N[C@H](C(=O)N[C@@H](Cc1ccccc1)C(=O)N[C@]1(C)CCCCCCC=CCCC[C@@](C)(C(=O)N[C@@H](CCC(N)=O)C(=O)N[C@@H](CC(N)=O)C(N)=O)NC(=O)[C@H](CC(C)C)NC(=O)[C@H](CC(C)C)NC(=O)[C@@H](CCCNC(=N)N)NC(=O)[C@H](Cc2c[nH]c3ccccc23)NC(=O)[C@H](CC(C)C)NC(=O)[C@H](CC(N)=O)NC1=O)[C@H](C)O`, with 86.3%; and `Cc1ccc2c(c1)c1c(n2CCc2ccc(C)nc2)CCN(C)C1`, with 113%. Still for that read-out and setting: the value for `O=c1[nH]c(=O)n([C@H]2C[C@@H](O)[C@@H](CO)O2)cc1I` was 85%. The same measure, in the same setting: the value for `Cn1cc(-c2ccc3nnc(Sc4ccc5ncccc5c4)n3n2)cn1` was 36.1%. Turning to `Cc1ccc(NC(=O)Nc2cc(C(F)(F)F)ccc2F)cc1Nc1ccc2c(c1)NC(=O)C2=Cc1ccc[nH]1`, the parasite growth, % of DMSO control is 8.05%.

In the case of `O=c1[nH]nc(OCCCc2ccc(Cl)cc2)c(NCc2cccnc2)c1Br`, the parasite growth, % of DMSO control is 6.4%. Same read-out and setting: then `CC(O)=C(C#N)C(=O)Nc1ccc(C(F)(F)F)cc1`, with 63.7%; and `CC(C)Oc1cc(Nc2nc(N[C@@H](C)c3ccc(F)cn3)ncc2Cl)[nH]n1`, with 9.44%; and `CCC(=O)OCC(=O)[C@@]1(OC(=O)CC)[C@@H](C)C[C@@H]2[C@H]3CCC4=CC(=O)C=C[C@]4(C)[C@@]3(F)[C@@H](O)C[C@@]21C`, with 12%.

As to `CCOC(=O)[C@@H](N)CCC(=O)N[C@@H](CSCc1ccccc1)C(=O)N[C@@H](C(=O)OCC)c1ccccc1`, the parasite growth, % of DMSO control is 89.7%. In turn, `COc1ccnc(CS(=O)c2nc3ccc(OC(F)F)cc3[nH]2)c1OC` (stereo not given) returned a parasite growth, % of DMSO control of 58.5%. The same measure, in the same setting: the value for `COc1ccc(CCN(C)CCCOc2ccc(S(=O)(=O)c3[nH]c4ccccc4c3C(C)C)cc2)cc1OC` was 31.8%; that for `CCOC(=O)N1c2ccc(C(F)(F)F)cc2[C@@H](N(Cc2cc(C(F)(F)F)cc(C(F)(F)F)c2)C(=O)OC)C[C@H]1CC` was 6.27%.

`O=C(CCCN1CCN(c2ccc(F)cc2)CC1)NC1c2ccccc2CSc2ccccc21` (stereo not given): the parasite growth, % of DMSO control stood at 76%. Same read-out and setting: then `C[C@@H](O)[C@H]1C(=O)N2C(C(=O)OCOC(=O)C(C)(C)C)=C(SC3CN(C4=NCCS4)C3)[C@H](C)[C@H]12`, with 66%; and `Oc1cc(O)cc(C=Cc2ccc(O)c(O)c2)c1`, with 39.8%; and `C#CCN(C)CC1=Cc2ccccc2Oc2ccccc21`, with 51.9%. The molecule `CCc1cccc(CC)c1NC(=O)N1Cc2[nH]nc(NC(=O)c3ccc(N4CCN(C)CC4)cc3)c2C1` displayed a parasite growth, % of DMSO control of 19%. The same measure, in the same setting: then `NC[C@H]1O[C@H](O[C@@H]2[C@@H](O)[C@@H](O[C@H]3O[C@H](CO)[C@@H](O)[C@H](N)[C@@H]3O)[C@H](N)C[C@@H]2N)[C@H](O)[C@@H](O)[C@H]1O`, with 96.1%; and `C=CC[N+]1([C@H]2C[C@H]3[C@@H]4CC[C@H]5C[C@H](O)[C@@H](N6CCOCC6)C[C@]5(C)[C@@H]4CC[C@]3(C)[C@H]2OC(C)=O)CCCC1`, with 31.1%; and `COc1cc2nccc(Oc3ccc(NC(=O)Nc4cc(C)on4)c(Cl)c3)c2cc1OC`, with 7.24%.

For `c1ccc(CNc2nc(N3CCOc4ccccc43)nc3c2CCCC3)cc1`, the parasite growth, % of DMSO control was 10.7%. In turn, `Clc1ccc(C2(c3ccc(-c4cn[nH]c4)cc3)CCNCC2)cc1` registered a parasite growth, % of DMSO control of 4.5%. Still for that read-out and setting: then `O=C(Nc1ccccc1)Nc1ccc(-c2ccc(C(=O)[C@H]3CCC[C@H]3C(=O)O)cc2)cc1`, with 29%.

These data come from PubChem BioAssay (NCATS).
